Assay [1] has as its target Rap guanine nucleotide exchange factor 3 (Homo sapiens) (UniProt O95398). As to the kind of experiment: Confirmatory qHTS for antagonist of cAMP-regulated guanine nucleotide exchange factor 3 (EPAC1) (AID 1645880). Further: nearly all actives have a fitted effect of over 55% in size. Further: potency means the concentration at half of the fitted maximal effect. In outline: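 Released BODIPY-GDP fluoresces less than Rap1-bound BODIPY-GDP; the signal is followed at 480/540 nm at 5-min intervals over 30 min, after 5 min at room temperature. Reactions contain 100 nM EPAC1, 250 nM RAP1B-BODIPY-GDP and 50 uM GDP; results are normalized to ATA and DMSO.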
In general terms: qHTS replaces the single test concentration by a dilution series.

Assay [2] has the same target. As to the kind of experiment: Confirmatory qHTS for agonist of cAMP-regulated guanine nucleotide exchange factor 3 (EPAC1) (AID 1645881).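 Further: EPAC1 catalysed release of BODIPY-GDP from Rap1B seen as fluorescence loss; 100% = effect of cAMP agonist control; nearly all actives have a fitted effect of over 75% in size.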
Assay [3] concerns the target Rap guanine nucleotide exchange factor 4 (Homo sapiens) (UniProt Q8WZA2). In words: Confirmatory qHTS for agonist of cAMP-regulated guanine nucleotide exchange factor 4 (EPAC2) (AID 1645884).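 Further: nucleotide exchange releases bodipy-GDP from Rap1 and this lowers its fluorescence; nearly all actives have a fitted effect of over 65% in size.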 Further: potency means the concentration at half of the fitted maximal effect. On activation: on the % scale 0 is the no-effect control and ±100 the full control effect.
Assay [4] deals with Rap guanine nucleotide exchange factor 3 (Homo sapiens) (UniProt O95398). In words: Counterscreen qHTS for antagonist of cAMP-regulated guanine nucleotide exchange factor 3 (EPAC1) (AID 1645888). Further: % of control where 0% means no effect. A digest of the protocol:
(§1)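 Rap1B–BODIPY-GDP (250 nM) with 50 uM GDP; compounds pin-transferred to 9.74 nM–152 uM final (activator) or from 7.32 nM upwards (inhibitor). Fluorescence Ex/Em 480/540 nm read at 5 and 30 min, then after adding cAMP or buffer, at room temperature.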
For orientation: Counterscreens check selectivity or assay interference.

Assay [5] addresses Rap guanine nucleotide exchange factor 4 (Homo sapiens) (UniProt Q8WZA2). As to the kind of experiment: Confirmatory qHTS for antagonist of cAMP-regulated guanine nucleotide exchange factor 4 (EPAC2) (AID 1645885). Further: nearly all actives have a fitted effect of over 25% in size. Further: potency means the concentration at half of the fitted maximal effect. On activity change, negative = inhibition: on the % scale 0 is the no-effect control and ±100 the full control effect.
The target of assay [6] is Rap guanine nucleotide exchange factor 3 (Homo sapiens) (UniProt O95398). In words: Counterscreen qHTS for agonist of cAMP-regulated guanine nucleotide exchange factor 3 (EPAC1) (AID 1645889). Further: % of control where 0% means no effect; nearly all actives have a fitted effect of over 40% in size. A digest of the protocol:
as §1

For assay [7], the target named is Glucocorticoid receptor (Homo sapiens) (UniProt P04150). As to the kind of experiment: GR-GFP Redistribution (AID 450;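 active means compounds whose dose series gives a full or clear partial fitted curve of increased nuclear translocation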; further: potency means the concentration at half of the fitted maximal effect). The settings on record: U2OS GR-GFP nuclear translocation, laser cytometry, 2 h.
Assay [8] shares this target. In words: GR-EFC Redistribution (AID 451; calls by dose curve; further: potency means the concentration at half of the fitted maximal effect). The settings on record: CHO-K1 GR-EFC translocation, beta-gal luminescence, 2 h. In outline:
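CHO-K1 cells expressing nuclear EA and GR-ED fragments of b-gal; compounds titrated up to 46 uM final, 2 h at 37 C. GR nuclear translocation read as complemented b-gal luminescence after 1 h RT detection.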

The target in assay [9] is Mitogen-activated protein kinase 10 (Mus musculus) (UniProt Q61831). In words: JNK3 AlphaScreen Assay (AID 530; active means well fitted curve in either direction with a large enough effect, not every such curve was filed as active;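 further: kinase came from lysate of stimulated human HepG2 cells; signal reports phosphorylation of biotinylated GST-cJun 1-79 at Ser73 with 10 µM ATP; series mostly up to about 57 µM; on the % scale 0 is the no-effect control and ±100 the full control effect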). A digest of the protocol:
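Activity was read by AlphaScreen after JNK3-containing HepG2 lysate (cytokine pre-activated) phosphorylated biotinylated GST-cJun with 10 uM ATP at room temperature. Phospho-Ser73 cJun antibody with Protein-A acceptor beads provided detection.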

Assay [10] concerns the target Cytochrome P450 2C9 (Homo sapiens) (UniProt P11712). As to the kind of experiment: qHTS Assay for Inhibitors and Substrates of Cytochrome P450 2C9 (AID 883). Further: potency means the concentration at half of the fitted maximal effect; nearly all actives have a fitted effect of over 60% in size. A digest of the protocol:
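Human CYP2C9 (10nM) with Luciferin-H at 100uM (its KM) in 25mM KPO4; compound preincubated 10 min at 37C, then NADPH regeneration for 60 min at 37C. Luciferin read by luminescence after detection reagent; normalized to 57uM sulphaphenazole as full inhibition.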

Assay [11] concerns the target Cytochrome P450 3A4 (Homo sapiens) (UniProt P08684). As to the kind of experiment: qHTS Assay for Inhibitors and Substrates of Cytochrome P450 3A4 (AID 884). Further: potency means the concentration at half of the fitted maximal effect; nearly all actives have a fitted effect of over 50% in size. In outline:
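Luminescent readout of luciferin produced by CYP3A4 (20 nM) dealkylation of Luciferin-PPXE, 25 uM (its KM). NADPH-driven reaction ran 60 min at RT after 10 min compound preincubation; data scaled to 57 uM ketoconazole as 100% inhibition.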

The target is the same in assay [12]. In words: qHTS Assay for Activators of Cytochrome P450 3A4 (AID 885). Further: nearly all actives have a fitted effect of over 65% in size. A digest of the protocol: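 Human CYP3A4 dealkylates Luciferin-PPXE to luciferin, which luciferase detection converts to light. Substrate was at its KM (25uM), buffer 200mM KPO4, reaction 60 min at RT.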
The target of assay [13] is DNA dC->dU-editing enzyme APOBEC-3G (Homo sapiens) (UniProt Q9HC16). In words: qHTS for inhibitors of Vif-A3G interactions: Validation (AID 588379). Further: 0% is about no effect. A digest of the protocol:
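Yellow fluorescence (Ex 488, Em 500-530) of Vif-coexpressing HeLa A3G-eYFP cells, scanned by Acumen cytometer, reports blocked A3G degradation. Cells plated at 700/well overnight at 37 deg C before compound addition, then a further overnight compound incubation at 37 deg C.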

Each structure is given as a SMILES string. A number with no mark means an inactive call. Results filed as inconclusive are left out. Calls of active or inactive are those of the source. Unless noted, the call rests on the fitted dose curve; in most records, active means well fitted curve in the direction sought with a large enough effect; inconclusive means small, poorly fitted or top-dose-only effect, or another doubt; inactive means no such curve, though single readings can be large; an effect the other way counts as inactive or inconclusive. A value given as a limit tells only on which side of the number the result lay.

Sequence of Rap guanine nucleotide exchange factor 3 (Homo sapiens) (O95398 whole entry, looked up): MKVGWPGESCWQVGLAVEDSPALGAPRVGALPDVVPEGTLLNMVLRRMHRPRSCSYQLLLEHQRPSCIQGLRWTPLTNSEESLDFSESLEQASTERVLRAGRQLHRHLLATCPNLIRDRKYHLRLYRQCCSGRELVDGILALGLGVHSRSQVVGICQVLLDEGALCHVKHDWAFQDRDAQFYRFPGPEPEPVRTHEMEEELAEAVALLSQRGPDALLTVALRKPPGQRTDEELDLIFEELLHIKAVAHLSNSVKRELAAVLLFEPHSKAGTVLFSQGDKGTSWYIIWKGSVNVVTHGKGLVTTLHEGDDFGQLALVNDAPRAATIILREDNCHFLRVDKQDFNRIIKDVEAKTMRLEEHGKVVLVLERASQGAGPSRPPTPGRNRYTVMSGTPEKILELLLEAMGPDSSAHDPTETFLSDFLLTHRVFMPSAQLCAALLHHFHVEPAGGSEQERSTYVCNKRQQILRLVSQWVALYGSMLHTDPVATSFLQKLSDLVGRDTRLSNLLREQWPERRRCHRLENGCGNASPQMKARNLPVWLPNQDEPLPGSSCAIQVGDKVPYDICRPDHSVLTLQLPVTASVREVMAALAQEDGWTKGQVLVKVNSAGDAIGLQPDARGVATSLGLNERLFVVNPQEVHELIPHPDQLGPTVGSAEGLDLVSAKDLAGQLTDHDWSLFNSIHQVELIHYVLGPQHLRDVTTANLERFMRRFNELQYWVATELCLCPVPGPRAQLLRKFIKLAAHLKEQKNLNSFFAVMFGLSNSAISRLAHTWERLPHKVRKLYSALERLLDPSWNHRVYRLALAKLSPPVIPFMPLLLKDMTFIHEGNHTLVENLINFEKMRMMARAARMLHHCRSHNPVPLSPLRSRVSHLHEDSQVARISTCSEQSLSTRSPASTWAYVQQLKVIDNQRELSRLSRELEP
Sequence of Rap guanine nucleotide exchange factor 4 (Homo sapiens) (Q8WZA2 whole entry, looked up): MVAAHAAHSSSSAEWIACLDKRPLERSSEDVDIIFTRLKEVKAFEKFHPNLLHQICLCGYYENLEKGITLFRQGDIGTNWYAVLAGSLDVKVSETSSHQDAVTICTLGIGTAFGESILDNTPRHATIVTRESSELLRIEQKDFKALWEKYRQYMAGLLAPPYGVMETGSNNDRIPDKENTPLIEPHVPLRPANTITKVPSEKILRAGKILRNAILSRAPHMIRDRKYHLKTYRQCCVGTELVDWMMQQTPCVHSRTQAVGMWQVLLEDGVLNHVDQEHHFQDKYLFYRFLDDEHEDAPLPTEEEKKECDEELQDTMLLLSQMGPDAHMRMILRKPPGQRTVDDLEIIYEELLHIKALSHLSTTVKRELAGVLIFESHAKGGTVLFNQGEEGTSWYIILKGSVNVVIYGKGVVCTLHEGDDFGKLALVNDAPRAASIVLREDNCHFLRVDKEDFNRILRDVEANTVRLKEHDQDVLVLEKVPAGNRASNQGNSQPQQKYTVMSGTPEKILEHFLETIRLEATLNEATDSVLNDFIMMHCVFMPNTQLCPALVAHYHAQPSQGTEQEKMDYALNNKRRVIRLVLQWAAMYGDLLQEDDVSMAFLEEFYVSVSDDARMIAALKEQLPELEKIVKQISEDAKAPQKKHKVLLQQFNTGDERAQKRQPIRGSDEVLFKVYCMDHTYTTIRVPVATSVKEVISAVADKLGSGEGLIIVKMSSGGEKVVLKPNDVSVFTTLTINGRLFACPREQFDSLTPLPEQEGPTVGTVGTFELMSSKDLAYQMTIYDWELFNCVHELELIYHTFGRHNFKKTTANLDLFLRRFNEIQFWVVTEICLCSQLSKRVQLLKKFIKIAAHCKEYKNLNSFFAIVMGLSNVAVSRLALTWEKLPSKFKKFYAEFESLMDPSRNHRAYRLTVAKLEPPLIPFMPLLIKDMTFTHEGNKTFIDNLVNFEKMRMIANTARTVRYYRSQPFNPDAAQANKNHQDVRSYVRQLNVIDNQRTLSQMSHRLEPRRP
Sequence of Glucocorticoid receptor (Homo sapiens) (P04150 whole entry, looked up): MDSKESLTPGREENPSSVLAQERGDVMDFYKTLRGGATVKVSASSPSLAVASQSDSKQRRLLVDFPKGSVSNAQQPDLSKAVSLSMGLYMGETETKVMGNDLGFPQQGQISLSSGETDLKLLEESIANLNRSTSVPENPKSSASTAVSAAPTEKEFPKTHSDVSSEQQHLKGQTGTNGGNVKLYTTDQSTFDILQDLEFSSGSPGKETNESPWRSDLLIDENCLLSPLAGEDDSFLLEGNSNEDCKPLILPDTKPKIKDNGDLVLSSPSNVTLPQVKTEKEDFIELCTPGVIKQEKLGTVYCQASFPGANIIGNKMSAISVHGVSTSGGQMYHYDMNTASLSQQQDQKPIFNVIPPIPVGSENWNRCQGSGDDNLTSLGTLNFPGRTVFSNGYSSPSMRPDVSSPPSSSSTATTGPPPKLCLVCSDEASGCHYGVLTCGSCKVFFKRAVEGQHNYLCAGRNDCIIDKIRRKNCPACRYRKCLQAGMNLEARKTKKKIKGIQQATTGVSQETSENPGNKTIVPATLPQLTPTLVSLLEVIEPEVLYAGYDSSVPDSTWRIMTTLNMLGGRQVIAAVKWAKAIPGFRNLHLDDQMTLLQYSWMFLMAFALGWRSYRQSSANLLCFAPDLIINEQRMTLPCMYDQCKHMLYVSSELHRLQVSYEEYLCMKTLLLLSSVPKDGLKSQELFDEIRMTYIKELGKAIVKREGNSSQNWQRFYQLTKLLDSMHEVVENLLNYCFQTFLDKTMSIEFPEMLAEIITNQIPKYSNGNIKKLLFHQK
Sequence of Cytochrome P450 3A4 (Homo sapiens) (P08684 whole entry, looked up): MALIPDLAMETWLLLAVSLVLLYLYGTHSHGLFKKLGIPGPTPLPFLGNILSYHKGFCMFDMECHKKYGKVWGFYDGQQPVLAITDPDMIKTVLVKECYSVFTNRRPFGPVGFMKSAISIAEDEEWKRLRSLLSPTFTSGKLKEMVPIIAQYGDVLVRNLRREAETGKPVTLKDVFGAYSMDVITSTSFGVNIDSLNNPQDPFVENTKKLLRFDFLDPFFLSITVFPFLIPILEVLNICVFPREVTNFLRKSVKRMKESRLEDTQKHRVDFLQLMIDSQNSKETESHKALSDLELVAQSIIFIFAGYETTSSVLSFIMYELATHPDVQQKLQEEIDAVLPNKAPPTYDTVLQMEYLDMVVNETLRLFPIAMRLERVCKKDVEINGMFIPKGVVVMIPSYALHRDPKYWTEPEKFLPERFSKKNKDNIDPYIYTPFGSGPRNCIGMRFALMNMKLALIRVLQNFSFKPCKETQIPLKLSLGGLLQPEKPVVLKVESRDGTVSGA
Sequence of Cytochrome P450 2C9 (Homo sapiens) (P11712 whole entry, looked up): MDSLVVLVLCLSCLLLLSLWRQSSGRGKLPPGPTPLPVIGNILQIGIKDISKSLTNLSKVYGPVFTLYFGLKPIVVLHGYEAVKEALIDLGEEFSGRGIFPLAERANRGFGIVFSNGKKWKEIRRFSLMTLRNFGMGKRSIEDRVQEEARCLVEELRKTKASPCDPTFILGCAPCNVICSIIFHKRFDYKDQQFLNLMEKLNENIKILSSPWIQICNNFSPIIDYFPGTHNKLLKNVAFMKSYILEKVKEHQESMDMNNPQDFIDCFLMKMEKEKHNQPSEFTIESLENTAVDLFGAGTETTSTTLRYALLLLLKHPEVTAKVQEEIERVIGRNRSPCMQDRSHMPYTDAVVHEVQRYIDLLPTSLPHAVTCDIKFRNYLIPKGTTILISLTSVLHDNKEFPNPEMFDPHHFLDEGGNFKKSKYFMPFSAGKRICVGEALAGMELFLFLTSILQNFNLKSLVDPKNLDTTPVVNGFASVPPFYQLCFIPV
Sequence of DNA dC->dU-editing enzyme APOBEC-3G (Homo sapiens) (Q9HC16 whole entry, looked up): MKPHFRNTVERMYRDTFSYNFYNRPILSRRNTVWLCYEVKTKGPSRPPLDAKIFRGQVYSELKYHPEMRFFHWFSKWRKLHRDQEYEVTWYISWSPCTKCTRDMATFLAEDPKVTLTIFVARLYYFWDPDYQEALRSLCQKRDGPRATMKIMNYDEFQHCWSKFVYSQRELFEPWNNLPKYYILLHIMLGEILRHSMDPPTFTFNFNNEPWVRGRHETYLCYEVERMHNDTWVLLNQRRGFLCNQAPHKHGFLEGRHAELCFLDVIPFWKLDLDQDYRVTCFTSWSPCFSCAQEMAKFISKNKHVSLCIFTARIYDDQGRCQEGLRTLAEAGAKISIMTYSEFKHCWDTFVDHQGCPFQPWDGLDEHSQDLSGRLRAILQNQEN

As for `COC(=O)N1C(c2ccccc2)C1c1ccccc1` (centres undefined), the Potency entry in [1] and in [2] was “inactive” throughout. Further, the activation in assay [3] is 10.2% [at 17.1 µM, percent relative to cAMP agonist control]. For the same compound, in [4], the activity change, negative = inhibition is 4.2% [at 30.8 µM].

`Cc1ccccc1OCC(=O)N1CCN(CCc2ccccn2)CC1`: the Potency result in [1], in [3] and in assay [6] was “inactive” each time. The activity change, negative = inhibition in [5] was 1.52% [at 12.7 µM]. Further, the compound was classed as inactive in assay [4].

For the compound `CCCCC/C=C\C/C=C\C/C=C\C/C=C\CCCC(=O)Nc1ccc(O)cc1`, the Potency in assay [7] is above 46 µM; in [8] it was above 46 µM; in [10], 5.01 µM (active); in [11], 5.01 µM (active). Further, the call in [9] and in assay [13] was inactive. The Potency entry in assay [12], in assay [1], in [2], in [3] and in [5] was “inactive” each time.

Take `O=C(c1ccco1)c1cn(Cc2ccccc2)c2ccccc12`: the Potency result in assay [1], in assay [2], in [3] and in assay [6] was “inactive” in each case. The call in [4] was inactive.

Take `COc1ccc(CN2C(=O)NC(=O)/C(=C/c3ccc([N+](=O)[O-])s3)C2=O)cc1`: in [1], the Potency is 9.53 µM (active). The Potency result in [2] and in [3] was “inactive” throughout. Moreover, the compound was classed as inactive in assay [4].

In the case of `Cn1cc(/C=C2\C(=O)NC(=O)N(c3ccccc3)C2=O)c2ccccc21`, the Potency result in [1] and in assay [6] was “inactive” each time. Also, the Potency in assay [3] is 112 µM (active); in assay [5], 95.3 µM (active). In addition, in assay [4], the call was inactive.

Consider `COc1cc2c(cc1OC)-c1c(OC)c(OC)cc3c1[C@H](C2)N(C)CC3`, for which the Potency result in [2] is “inactive”. Moreover, the activation in [3] is 9.51% [at 17.1 µM, percent relative to cAMP agonist control]. The activity change, negative = inhibition was -6.31% [at 12.7 µM] in assay [5] and 10.1% [at 30.8 µM] in assay [4].

On to `CCCNC1=C(C)C(=O)C2=C(C1=O)C(COC(N)=O)[C@]1(OC)C3NC3CN21` (some centres undefined), for which the Potency entry in assay [2], in [3] and in assay [5] was “inactive” in each case. Besides, the call in [4] was inactive.

On to `CCOC(=O)[C@]12Cc3cc(OC)ccc3[C@H]1N(Cc1ccccc1)C(=O)c1ccccc12`, for which the Potency entry in assay [2] and in [3] was “inactive” each time. In addition, in assay [5], the Potency is 19 µM (active). Also, the compound was called inactive in [4].

For `COCCNC(=O)Cn1cc(/C=C2\C(=O)NC(=O)N(c3ccccc3F)C2=O)c2ccccc21`, the Potency result in assay [2], in assay [3] and in assay [5] was “inactive” throughout. In assay [4], the compound was called inactive.

For `CCOC(=O)c1c(-c2ccccc2)oc2ccc(OC(=O)N(C)C)cc12`, the Potency entry in [2], in assay [3], in [5] and in assay [6] was “inactive” each time. The result in assay [4] was inactive.

Consider `CCOC(=O)[C@]12Cc3cc(Cl)ccc3[C@H]1N(C(C)C)C(=O)c1ccccc12`, for which the Potency entry in assay [2] and in [3] was “inactive” each time. For the same compound, the Potency in [5] is 21.3 µM (active). Besides, the result in assay [4] was inactive.

As for `O=C1NC(=O)N(Cc2ccc(F)cc2)C(=O)/C1=C\C=C\c1ccco1`, the Potency result in [2] is “inactive”. Besides, the activation in [3] is 3.22% [at 17.1 µM, percent relative to cAMP agonist control]; in assay [6], 7.61% [at 30.8 µM]. The activity change, negative = inhibition was -5.04% [at 12.7 µM] in [5] and 6.52% [at 30.8 µM] in [4].

Take `Cn1cccc1/C=C1\C(=O)NC(=O)N(Cc2ccccc2)C1=O`: the Potency entry in assay [2], in assay [3] and in assay [5] was “inactive” each time. Moreover, the compound was called inactive in assay [4].

Turning to `COc1cc(/C=C/c2nc3ccccc3c(=O)n2-c2cccc(O)c2)ccc1O`, the Potency result in assay [2], in assay [3] and in [5] was “inactive” throughout. Besides, the result in [4] was inactive.

With `Cc1cccc(OCCn2cccc2/C=C2/C(=O)NC(=O)N(Cc3ccco3)C2=O)c1`, the Potency result in assay [2], in assay [3] and in assay [5] was “inactive” throughout. The compound was called inactive in assay [4].

Consider `CC(c1ccccc1)(c1ccccc1)c1ccncc1`, for which, in assay [2], the Potency entry was “inactive”. For the same compound, in [3], the activation is 0% [at 17.1 µM, percent relative to cAMP agonist control]. For the same compound, the activity change, negative = inhibition is -28.4% [at 12.7 µM] in [5] and -6.49% [at 30.8 µM] in [4].

Turning to `Cc1ccc(-n2c(O)c(C=NCc3ccco3)c(=O)[nH]c2=S)cc1C`, the Potency result in assay [2], in assay [3] and in [5] was “inactive” throughout. The call in assay [4] was inactive.

For the compound `O=C1NC(=O)N(Cc2ccccc2)C(=O)/C1=C\c1ccco1`, in assay [2], the Potency entry was “inactive”. Further, the activation in [3] is 4.68% [at 17.1 µM, percent relative to cAMP agonist control]; in [6] it was 12.3% [at 30.8 µM]. Further, the activity change, negative = inhibition was 4.49% [at 12.7 µM] in assay [5] and 0.623% [at 30.8 µM] in assay [4].

As for `CCOC(=O)c1[nH]c2ccc(OC)cc2c1C(SCC(=O)O)c1ccc(C(F)(F)F)cc1` (centres undefined), the Potency result in assay [2] is “inactive”. In assay [3], the activation was 2.9% [at 17.1 µM, percent relative to cAMP agonist control]. For the same compound, the activity change, negative = inhibition in assay [5] is -9.73% [at 12.7 µM]; in [4] it was -0.779% [at 30.8 µM].

On to `CC(=O)C1C2c3ccccc3O[C@@]1(C)N=c1s/c(=C/c3ccoc3)c(=O)n12` (some centres undefined), for which the Potency result in assay [2], in assay [3] and in assay [5] was “inactive” each time. For the same compound, in assay [4], the result was inactive.

Regarding `Cc1cc(C=C2C(=O)NC(=S)NC2=O)c(C)n1C1CCCC1`, the Potency entry in [2], in assay [3], in assay [5] and in assay [6] was “inactive” in each case. In assay [4], the compound was called inactive.

As for `Nc1c2c(nc3sc4c(c13)CCCC4)CCCC2`, in assay [2], the Potency result was “inactive”. The activation was 3.84% [at 17.1 µM, percent relative to cAMP agonist control] in assay [3] and 3.23% [at 30.8 µM] in [6]. The activity change, negative = inhibition in assay [5] was -3.15% [at 12.7 µM]; in [4], 4.03% [at 30.8 µM].

`Cn1cccc1/C=C1/C(=O)NC(=O)N(Cc2ccc(F)cc2)C1=O`: the Potency result in assay [2], in assay [3] and in [5] was “inactive” throughout. For the same compound, the outcome in [4] was inactive.

Turning to `CC(=O)C1C2c3ccccc3OC1(C)N=c1s/c(=C/c3cn(C)nc3C)c(=O)n12` (centres undefined), the Potency result in [2], in assay [3], in [5] and in [6] was “inactive” each time. The call in assay [4] was inactive.

Consider `Cn1cccc1/C=C1/C(=O)NC(=O)N(Cc2ccccc2)C1=O`, for which the Potency result in assay [2], in [3], in assay [5] and in [6] was “inactive” each time. The compound was called inactive in [4].

Take `CCOC(=O)[C@]12Cc3cc(Cl)ccc3[C@H]1N(Cc1ccccc1)C(=O)c1ccccc12`: the Potency result in [2], in assay [3] and in [5] was “inactive” in each case. Further, the result in assay [4] was inactive.

`CCCCN1C(=O)/C(=C/c2ccc(N(C)C)cc2)C(=O)N(Cc2ccco2)C1=O`: in assay [2], the Potency result is “inactive”. The activation in [3] is 15.2% [at 17.1 µM, percent relative to cAMP agonist control]. In addition, the values for the activity change, negative = inhibition in assay [5] and in assay [4] were 35.5% [at 12.7 µM] and 25.6% [at 30.8 µM], respectively.

The values are drawn from PubChem BioAssay (NCATS).
